Sampled rows, rich in hits. Any-hit rate of the full collection: about 2.4%.
D2 ag-1: activates the human D2 dopamine receptor; DiscoveRx PathHunter D2 beta-arrestin, luminescence, 90 min; 100% = 57 uM dopamine signal; activation, % (concentration not given with the values); actives 0.084% (n = 360,000); in the data active = activation above about 40%; inconclusive = between about 15% and that limit
Target sequence (P14416 whole entry, looked up): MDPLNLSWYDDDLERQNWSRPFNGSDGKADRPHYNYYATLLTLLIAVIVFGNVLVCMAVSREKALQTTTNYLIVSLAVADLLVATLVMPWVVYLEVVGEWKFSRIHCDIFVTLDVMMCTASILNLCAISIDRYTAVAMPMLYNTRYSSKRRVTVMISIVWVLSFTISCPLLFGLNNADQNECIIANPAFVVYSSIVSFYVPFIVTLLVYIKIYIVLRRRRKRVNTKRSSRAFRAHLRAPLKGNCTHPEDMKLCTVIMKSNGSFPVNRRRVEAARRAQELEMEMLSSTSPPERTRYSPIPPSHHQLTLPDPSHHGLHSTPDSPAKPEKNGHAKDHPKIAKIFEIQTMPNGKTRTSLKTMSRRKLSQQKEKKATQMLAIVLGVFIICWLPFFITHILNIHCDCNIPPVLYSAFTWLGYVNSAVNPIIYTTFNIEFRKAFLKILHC
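DiscoveRx PathHunter D2 beta-arrestin cells (2,100/well) attached overnight, then compound-stimulated 90 min at 37 C in HBSS/10 mM HEPES/0.1% Tween-20 buffer; beta-galactosidase complementation read by luminescence after 1 h at ambient temperature. Dopamine 57 uM final (EC100) as control.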
D2 ag-2: D2 dopamine receptor (human) agonism | HEK293 T-REx D2 cells, calcium flux agonist mode | activation, % at 2 µM | actives 0.53% (n = 340,000);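 active = activation over 3 SD above normal in the single-dose calcium agonist read, cut at about 30% in these data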; note: 0% is about no effect
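In this primary screen, compounds producing a positive calcium signal within 180 s of addition to tetracycline-induced, force-coupled HEK293 Trex D2 cells are flagged; cells are dye-loaded with a no-wash calcium kit beforehand.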
D2 PAM-1: positive allosteric modulators of human D2 dopamine receptor. P14416. HEK293 T-REx D2, calcium flux, EC20 dopamine potentiation. potentiation, % at 10 µM. actives 0.34% (n = 340,000). AID 485347;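 active = potentiation over 3 SD above the plate norm, cut at about 30% in these data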; note: 0% is about no effect
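Tetracycline-induced Hek293 Trex D2 cells, force-coupled to calcium, loaded with no-wash calcium dye. Compound added with 180 s kinetic read for agonism, then EC20 dopamine and a further 180 s read for potentiation.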
D2 PAM-2: potentiates the human D2 dopamine receptor allosterically; DiscoveRx D2 beta-arrestin cells, luminescence, 90 min; 100% = 57 uM dopamine signal; potentiation, % (concentration not given with the values); P14416; AID 624464; actives 0.23% (n = 360,000); in the data active = potentiation above about 50%; inconclusive = mostly about 30% to 49%
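PathHunter beta-arrestin assay in DiscoveRx D2 cells. Compounds were added with an EC20 of dopamine (50 nM final) for 90 min at 37 deg C. Luminescence was read 1 h after detection reagent, with 57 uM dopamine as the EC100 control.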
D2 antag: D2 dopamine receptor (human) antagonism. actives 2% (n = 340,000). HEK293 TREx D2 cells, calcium flux, dopamine EC80. P14416. inhibition, % at 10 µM; in the data active = inhibition above about 30%; inactive = below that, where a call was filed; note: 0% is about no effect
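Read-out: kinetic calcium fluorescence (1 cycle/s) in inducible HEK293 T-REx D2 cells after an EC80 dopamine addition that followed 180 s compound preincubation. Loss of the dopamine response indicates antagonism.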
D3 ag: activates human D3 dopamine receptor beta-arrestin recruitment. shares compounds with D2 ag-2. DiscoveRx D3 beta-arrestin cells, luminescence, 90 min. Potency, µM (titrated, usually from 76.9 µM), inactives show top-dose activation, usual class: activators. actives 4% (n = 2,300). AID 720506;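 note: potency is the fitted concentration of half-maximal effect; 100% = dopamine control response; nearly all actives have a fitted effect of over 70% in size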
D2 ag-3: counter-screen for D3 agonists: human D2 dopamine receptor agonism | DiscoveRx PathHunter D2 beta-arrestin, luminescence, 90 min; response scale: percent relative to full dopamine signal | Potency, µM (titrated, usually from 76.9 µM), for inactives: at the highest dose activation, hits mostly activators | shares compounds with D2 ag-2 | actives 5.9% (n = 2,300); note: potency is the fitted concentration of half-maximal effect; % of control where 0% means no effect; nearly all actives have a fitted effect of over 70% in size
* marks the source's active call; other numbers are inactive results; ? = inconclusive; . = no result shown. Unless noted, calls come from the whole dose curve; as a rule, active = well fitted activation curve with a large enough effect; inconclusive = small, poorly fitted or top-dose-only effect; inactive = flat fitted curve, though single readings scatter.

SMILES	D2 ag-1	D2 ag-2	D2 PAM-1	D2 PAM-2	D2 antag	D3 ag	D2 ag-3
CCN(c1ccccc1)S(=O)(=O)c1ccc(F)cc1	-0.9	-0.7	-1.9	-5.2	2.5	.	.
CCN(CC(=O)Nc1ccccc1C(F)(F)F)C(=O)c1ccccc1Sc1ccccc1C#N	-1.5	0.3	-6.6	3.5	3.5	-3.9%	-5.0%
OCCC1CN(CCCc2ccccc2)CCN1Cc1ccccc1 (configuration not stated)	-1.3	57.3*	-28.6	-12.4	40.2*	-2.0%	1.0%
O=C(c1cccs1)N1CCN(CCCc2ccccc2)CC1	2.3	35.9*	-12.6	-9.6	58.8*	15.4%	9.4%
CN(C)c1ncc(CN2CCC(CO)(CCCc3ccccc3)CC2)s1	11.7	68.3*	-19.6	-6.5	62.2*	-0.2%	?
O=C1C=C(c2cccc(CO)c2)C[C@@H](c2ccc(Cl)cc2)C1	-0.1	0.0	-1.6	-3.4	52.1*	-6.2%	5.0%
O=C(O)CCc1ccc(-c2cccs2)n1CCc1ccccc1	2.7	.	-10.6	-14.9	.	4.9%	5.6%
CC(C)NCC1CCc2cc(CO)c([N+](=O)[O-])cc2N1 (configuration not stated)	-4.9	41.6*	-22.2	-32.3	-0.5	-8.1%	-2.3%
COc1ccccc1N1CCN(CC(=O)Nc2nc(C)c(C(=O)N(C)C)s2)CC1	3.4	0.2	-5.7	-19.3	12.1	-6.6%	-4.6%
Cn1c(SCC(=O)Nc2ccc3c(c2)CCC3)nnc1C1CC1	-1.9	-0.4	-10.9	-16.2	-9.1	.	.
O=C(c1noc2c1CCCC2)N1CCCC(N2CCN(c3ccccc3F)CC2)C1 (configuration not stated)	1.7	41.1*	-13.5	-20.3	14.8	0.7%	6.3%
COc1cc(CC(=O)Nc2ccc3nc(C)sc3c2)cc(OC)c1OC	-1.5	55.9*	1.0	-5.3	-10.6	2.3%	0.6%
Cn1cc(C(F)(F)F)nc1-c1ccc(OCC(O)CNCCOc2ccc(O)c(C(N)=O)c2)cc1 (configuration not stated)	?	89.7*	-22.9	22.5	71.8*	?	?
CN(Cc1ccccc1)C(=O)c1cccc(NC(=O)c2ccco2)c1	-5.0	-0.5	-8.0	-5.3	-8.0	.	.
O=C(Nc1ccn(CC(=O)N2CCN(c3ccccn3)CC2)c(=O)n1)OCc1ccccc1	-2.4	0.1	8.0	2.2	-2.8	-2.5%	0.4%
CCC(=O)NC1=C(NC(C)c2ccccc2)C(=O)c2ccccc2C1=O (configuration not stated)	5.8	0.4	3.1	?	-14.5	.	.
CCCn1c(/C=C/c2ccco2)nc2ccccc21	2.7	10.3	-4.5	-13.6	-5.1	-0.1%	8.1%
O=C(NCCCN1CCN(c2ccccc2F)CC1)C1CCN(S(=O)(=O)c2cccs2)CC1	?	70.2*	-17.8	18.3	74.7*	?	10µM*
CSc1nc2ccccc2c(=O)n1C1CCOC(C)(C)C1 (configuration not stated)	?	20.6	7.8	2.4	19.5	18.8%	4.5%
CCCCc1nn2c(=O)cc(COC(=O)c3cccc(OC)c3)nc2s1	.	1.1	9.4	.	.	.	.
O=C(/C=C\c1ccc(-c2ccccc2)o1)c1ccccc1	-3.8	.	.	-14.2	.	.	.
COc1cccc(-c2nc3ccccc3s2)c1O	-3.3	-0.7	1.2	-1.6	-3.8	.	.
Cc1c(C(=O)NC2CCC(C)CC2)oc2ccccc12 (configuration not stated)	9.0	42.6*	-23.6	3.2	19.4	-5.1%	10.1%
CCOc1cc(CN2CCN(c3cccc(C(F)(F)F)c3)CC2)ccc1OC	2.9	-2.3	-25.6	-18.1	28.1	.	.
Cn1c(=O)c(Oc2ccc(F)cc2)c(O)c2ccccc21	9.4	50.3*	-16.3	10.6	2.9	2.7%	-1.5%
SMILES	D2 ag-1	D2 ag-2	D2 PAM-1	D2 PAM-2	D2 antag	D3 ag	D2 ag-3
CC1(c2ccccc2)NC(=O)N(CC(=O)N2CCOCC2)C1=O (configuration not stated)	-3.4	-0.4	-3.2	-15.9	0.3	.	.
N=C1/C(=C/c2cccn2Cc2ccc(F)cc2)C(=O)N=C2SC=CN12	-1.7	-0.8	-0.4	9.8	14.8	.	.
CCOC(=O)c1c(C)[nH]c(C)c1S(=O)(=O)NCC(=O)NCc1ccccc1C	.	0.0	-5.3	.	.	.	.
Cc1ccc(C)c(S(=O)(=O)NCC(c2ccco2)S(=O)(=O)c2ccc(F)cc2)c1 (configuration not stated)	.	0.5	7.7	.	.	.	.
COc1ccccc1CNC(=O)CCCCn1c(=O)c2ccccc2n(CC(=O)Nc2cccc(Cl)c2)c1=O	.	0.5	15.6	.	.	.	.
CCc1ccc(NC(=O)c2sc3nc(C)cc(C)c3c2NC(=O)c2ccccc2OC)cc1	.	-0.7	15.5	.	.	.	.
COc1cc2[nH]c(=S)nc(NCC3CCCO3)c2cc1OC (configuration not stated)	-1.2	-0.1	4.1	-7.5	32.5*	1.4%	-6.0%
CN(C(=O)CSc1nc2ccccc2n1CC(=O)N(C)C1CCCCC1)c1ccc(F)cc1	.	.	0.9	.	.	.	.
COc1ccc(CC(=O)Nc2ccc(F)c(F)c2F)cc1S(=O)(=O)N1CCOCC1	-1.7	0.8	5.1	-3.4	5.8	4.0%	6.6%
O=C(NCCN1CCN(c2ccccc2)CC1)C1CCN(S(=O)(=O)c2cccs2)CC1	?	.	.	-5.5	.	?	?
O=C1CCC(=O)N1CCC(c1ccc(F)cc1)c1ccco1 (configuration not stated)	-0.8	1.7	9.3	-16.7	16.9	.	.
Cc1sc(NC(=O)c2ccco2)c(CN2CCCCC2)c1C	-2.7	0.2	-0.9	-14.4	3.5	.	.
O=C(OCCc1cc2ccccc2c(=O)o1)c1ccc(C(F)(F)F)cc1	-1.8	0.1	23.2	-7.5	2.1	-4.6%	-0.3%
COc1ccccc1CNS(=O)(=O)c1cc2c3c(c1)CCN3C(=O)CC2	0.3	0.2	11.1	?	74.8*	10.1%	8.5%
CSc1nc2ccccc2c(=O)n1C1CCCCC1	0.4	0.2	5.3	1.4	16.7	.	.
CCOC(=O)N1CCc2c(sc(NCc3cc(OC)c(OC)cc3OC)c2C(=O)Nc2ccc(OCC)cc2)C1	.	0.6	-2.9	.	.	.	.
CC(=O)CC(C)(C)NC(C)=S	-1.8	34.3*	-16.1	-6.6	-8.4	-15.8%	-4.2%
Cc1cccc(C(=O)Nc2ccc3nc(SCC(=O)N4CCCC4)sc3c2)c1	.	-0.3	10.0	.	.	.	.
COc1ccc(C(=O)NCCC2=CCCCC2)cc1	-6.4	-0.2	-5.8	-24.1	-7.9	.	.

From PubChem BioAssay
